For 61 compounds, delta Cp (YB-1 minus CDIP) results are on record in PubChem BioAssay AID434959 (Broad Institute, 2010).

Molecules are shown by their SMILES. The whole screen tested about 30,000 compounds, of which about 110 (0.37%) were called active. The sample holds actives, similar compounds and a random draw of the others, so the mix is not that of the screen.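 Rule for the calls: active = delta delta Cp rounded down to an integer at or above 3, about 3 SD of DMSO wells; inactive = the rest.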

This test can be described thus: inhibitors of YB-1 gene expression, primary screen, cell-based, fluorescence (AID 434959).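 Note: higher means less YB-1 transcript or more CDIP transcript relative to DMSO.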 Particulars: U2OS, qRT-PCR YB-1 vs CDIP delta delta Cp, 16 h; stronger effect = higher value; zero = DMSO, each unit about twofold.
As to `C[C@@H]1CN([C@@H](C)CO)C(=O)CCCn2nncc2CO[C@@H]1CN(C)Cc1ccccc1`, the delta Cp (YB-1 minus CDIP) is 0.131 (inactive). `COC(=O)[C@]1(Cc2ccccc2CN=[N+]=[N-])N=C(c2ccc(OCCCO)cc2)O[C@@H]1c1ccccc1CN=[N+]=[N-]`: the delta Cp (YB-1 minus CDIP) was 0.139 (inactive). For `C[C@@H]1CN([C@H](C)CO)C(=O)Cc2cc(N(C)C)ccc2O[C@H]1CN(C)C(=O)NC1CCCCC1` the value was -0.109 (inactive); for `O=C(N/N=C/[C@H](O)[C@@H](O)[C@H](O)[C@H](O)CO)c1ccccc1O`, 0.111 (inactive). For the compound `C[C@@H]1CN([C@H](C)CO)C(=O)c2cc(NS(=O)(=O)c3ccccc3)ccc2O[C@H]1CN(C)S(=O)(=O)c1cccs1`, the delta Cp (YB-1 minus CDIP) is 0.37 (inactive). For `COc1cc(O[C@@H]2O[C@H](CO[C@H]3OC[C@](O)(COC(=O)c4ccc(O)c(OC)c4)[C@H]3O)[C@@H](O)[C@H](O)[C@H]2O)ccc1O`, the delta Cp (YB-1 minus CDIP) is 0.323 (inactive).

In the case of `Cc1noc(C)c1S(=O)(=O)N(C)C[C@H]1OCc2cn(nn2)CCCC(=O)N([C@H](C)CO)C[C@H]1C`, the delta Cp (YB-1 minus CDIP) was 0.0461 (inactive). Regarding `C[C@H]1CN([C@@H](C)CO)C(=O)c2cccc(NC(=O)NC3CCCCC3)c2O[C@H]1CN(C)CC1CCCCC1`, the delta Cp (YB-1 minus CDIP) is -0.236 (inactive).

In the case of `COc1ccc(NC(=O)N(C)C[C@H]2Oc3ccc(NS(=O)(=O)c4ccc(F)cc4)cc3C(=O)N([C@@H](C)CO)C[C@@H]2C)cc1`, the delta Cp (YB-1 minus CDIP) is 0.491 (inactive).

In the case of `C[C@@H]1CN([C@H](C)CO)C(=O)Cc2cc(NC(=O)Cn3cnnn3)ccc2O[C@@H]1CN(C)S(=O)(=O)c1ccc(F)cc1`, the delta Cp (YB-1 minus CDIP) is 0.145 (inactive). Turning to `COc1cc(/C(C)=C/C(C)=C\C(=O)O)oc(=O)c1C`, the delta Cp (YB-1 minus CDIP) was -0.492 (inactive).

For `COc1cc(OC)c(/C=N/NC(=O)CCCCCCC(=O)Nc2ccccc2O)c(OC)c1`, the delta Cp (YB-1 minus CDIP) is -0.14 (inactive). With `COc1ccc(OC)c(CCCc2cc(OC)ccc2OC)c1`, the delta Cp (YB-1 minus CDIP) was 10.3 (active).

Turning to `O=C(O)CCCCCCC(=O)NN=C1CCCCCC1`, the delta Cp (YB-1 minus CDIP) was -0.0992 (inactive).

As to `C[C@H](CO)N1C[C@H](C)[C@H](CN(C)C(=O)Nc2ccc(C(F)(F)F)cc2)Oc2ccc(N(C)C)cc2CC1=O`, the delta Cp (YB-1 minus CDIP) was 0.00881 (inactive). For `O=C(O)CCC(=O)N(Cc1ccccc1)Cc1cn(-c2ccccc2)nc1-c1cccnc1` the value was -0.539 (inactive); for `Cc1ccc(S(=O)(=O)Nc2ccc3c(c2)C(=O)N([C@H](C)CO)C[C@H](C)[C@H](CN(C)S(=O)(=O)c2ccc(F)cc2)O3)cc1`, 0.151 (inactive); for `C[C@]12C=CC(=O)C=C1CC[C@@H]1[C@@H]2C(=O)C[C@@]2(C)[C@H]1CC[C@]2(O)C(=O)CO`, 1.09 (inactive). Take `CC(C)S(=O)(=O)NCC1CCN(Cc2cccc(OCCO)c2)CC1`: the delta Cp (YB-1 minus CDIP) was 0.112 (inactive). Regarding `C[C@H]1CN([C@@H](C)CO)C(=O)Cc2cc(NC(=O)C3CC3)ccc2O[C@H]1CN(C)S(=O)(=O)c1ccc(Cl)cc1`, the delta Cp (YB-1 minus CDIP) was 0.415 (inactive).

With `C[C@H](CO)N1C[C@H](C)[C@H](CN(C)C(=O)Nc2ccccc2)Oc2ccc(NC(=O)CCN3CCOCC3)cc2CC1=O`, the delta Cp (YB-1 minus CDIP) was -0.228 (inactive). For `Cc1noc(C)c1S(=O)(=O)Nc1ccc2c(c1)C(=O)N([C@@H](C)CO)C[C@@H](C)[C@H](CN(C)C(=O)Nc1cccc3ccccc13)O2`, the delta Cp (YB-1 minus CDIP) is 0.0124 (inactive).

Take `NCCCC[C@@H]1NC(=O)[C@@H]2C[C@H](C(=O)NCc3ccc(F)cc3)[C@H](c3ccc(O)cc3)N2C1=O`: the delta Cp (YB-1 minus CDIP) was 0.142 (inactive). Regarding `C[C@@H]1CCCCO[C@H](CN(C)C(=O)c2ccccc2)[C@@H](C)CN([C@H](C)CO)C(=O)c2cc(NC(=O)Nc3cccc4ccccc34)ccc2O1`, the delta Cp (YB-1 minus CDIP) was -0.0616 (inactive).

For the compound `CC(C)CSc1nnc(CSCc2nc(-c3ccc(Cl)cc3)cs2)n1C`, the delta Cp (YB-1 minus CDIP) is 0.176 (inactive). Take `CC(C)NC(=O)Nc1ccc2c(c1)CC(=O)N([C@H](C)CO)C[C@@H](C)[C@H](CN(C)S(=O)(=O)c1ccccc1)O2`: the delta Cp (YB-1 minus CDIP) was 0.113 (inactive).

For `Cc1ccc(S(=O)(=O)N(C)C[C@H]2Oc3c(NC(=O)c4ccc(-c5nccs5)cc4)cccc3C(=O)N([C@H](C)CO)C[C@H]2C)cc1`, the delta Cp (YB-1 minus CDIP) is -0.182 (inactive). For `Cc1noc(C)c1NC(=O)N(C)C[C@@H]1Oc2ccc(NC(=O)Nc3ccc4c(c3)OCO4)cc2C(=O)N([C@H](C)CO)C[C@H]1C` the value was -0.0859 (inactive); for `CC1(C)CC[C@]2(C(=O)O[C@@H]3O[C@H](CO)[C@@H](O)[C@H](O)[C@H]3O)CC[C@]3(C)C(=CCC4[C@@]5(C)CC[C@H](O[C@@H]6O[C@H](C(=O)O)[C@@H](O[C@@H]7OC[C@H](O)[C@H](O)[C@H]7O)[C@H](O)[C@H]6O)C(C)(C)C5CC[C@]43C)C2C1` (stereo partly specified), 0.0826 (inactive). As for `O=C1C2CC3CC1CC(C(=O)O)(C3)C2`, the delta Cp (YB-1 minus CDIP) was 0.106 (inactive).

`COc1ccc(S(=O)(=O)N(C)C[C@@H]2Oc3ccc(NC(=O)CCC(F)(F)F)cc3C(=O)N([C@@H](C)CO)C[C@@H]2C)cc1`: the delta Cp (YB-1 minus CDIP) was -0.166 (inactive). To `C[C@@H]1CN([C@@H](C)CO)C(=O)Cc2cc(NC(=O)C3CC3)ccc2O[C@@H]1CN(C)S(C)(=O)=O` belongs 0.012 (inactive); to `C[C@@H]1CN([C@@H](C)CO)C(=O)c2cccc(NC(=O)Nc3cccc4ccccc34)c2O[C@@H]1CN(C)CC1CC1`, 0.192 (inactive). With `C[C@@H]1CN([C@@H](C)CO)C(=O)CCCn2cc(nn2)CO[C@H]1CN(C)Cc1cccc2c1OCCCO2`, the delta Cp (YB-1 minus CDIP) was -0.151 (inactive). For `Cc1noc(C)c1S(=O)(=O)Nc1ccc2c(c1)CC(=O)N([C@H](C)CO)C[C@@H](C)[C@@H](CN(C)Cc1ccncc1)O2` the value was -0.237 (inactive); for `C[C@@H]1CN([C@@H](C)CO)C(=O)CCCn2nncc2CO[C@H]1CN(C)Cc1ccc(C(F)(F)F)cc1`, -0.415 (inactive); for `COc1ccc(NC(=O)Nc2ccc3c(c2)CC(=O)N([C@@H](C)CO)C[C@@H](C)[C@@H](CN(C)Cc2ccc(Cl)c(Cl)c2)O3)cc1`, 0.191 (inactive). Take `COc1ccc(S(=O)(=O)Nc2ccc3c(c2)CC(=O)N([C@H](C)CO)C[C@@H](C)[C@@H](CN(C)S(=O)(=O)c2ccc(F)cc2)O3)cc1`: the delta Cp (YB-1 minus CDIP) was 0.215 (inactive). In the case of `CC(C)(C)c1ccc(-c2[nH]nc(NC(=O)c3ccccc3Cl)c2Br)cc1`, the delta Cp (YB-1 minus CDIP) is 0.0133 (inactive). Turning to `COc1ccc2nc3c(nc2c1)C(=O)c1ccccc1C3=O`, the delta Cp (YB-1 minus CDIP) is 0.188 (inactive). With `O=C(N/N=C/c1ccc([N+](=O)[O-])s1)c1ccccc1O`, the delta Cp (YB-1 minus CDIP) was 0.165 (inactive).

For the compound `C[C@@H]1CCCCO[C@H](CN(C)C(=O)NC2CCCCC2)[C@@H](C)CN([C@H](C)CO)C(=O)c2cc(NS(C)(=O)=O)ccc2O1`, the delta Cp (YB-1 minus CDIP) is 0.322 (inactive). Turning to `Cc1cc(C(=O)Nc2cccc3c2O[C@@H](CN(C)Cc2ccc(C(=O)O)cc2)[C@H](C)CN([C@@H](C)CO)C3=O)n(C)n1`, the delta Cp (YB-1 minus CDIP) was -0.416 (inactive). For `C[C@H](CO)N1C[C@H](C)[C@@H](CN(C)Cc2ccc(Oc3ccccc3)cc2)OCc2cn(nn2)CCCC1=O` the value was -0.14 (inactive); for `C[C@H](CO)N1C[C@H](C)[C@@H](CN(C)Cc2ccc(C(F)(F)F)cc2)Oc2ccc(NC(=O)CCC(F)(F)F)cc2C1=O`, -0.124 (inactive); for `C[C@@H]1CN([C@H](C)CO)C(=O)Cc2cc(NS(=O)(=O)c3cccs3)ccc2O[C@H]1CN(C)C(=O)Nc1ccc2c(c1)OCO2`, 0.417 (inactive). For `C[C@@H]1CN([C@H](C)CO)C(=O)c2cccc(NC(=O)c3ccncc3)c2O[C@@H]1CN(C)C` the value was -0.219 (inactive). On to `O=C(/C=C/c1ccccc1)c1ccc(O[C@@H]2O[C@H](CO)[C@@H](O)[C@H](O)[C@H]2O)cc1O`, for which the delta Cp (YB-1 minus CDIP) was 0.0338 (inactive). As for `C[C@@H]1CN([C@H](C)CO)C(=O)c2cccc(NC(=O)CCCCCC(=O)Nc3ccccc3N)c2O[C@@H]1CN(C)C(=O)Nc1ccccc1`, the delta Cp (YB-1 minus CDIP) is 0.438 (inactive). As for `Cc1noc(C)c1S(=O)(=O)Nc1ccc2c(c1)CC(=O)N([C@@H](C)CO)C[C@H](C)[C@H](CN(C)C(=O)Nc1cccc3ccccc13)O2`, the delta Cp (YB-1 minus CDIP) was -0.29 (inactive). Turning to `CNC[C@H]1Oc2ccc(NS(=O)(=O)c3ccc(F)cc3)cc2C(=O)N([C@@H](C)CO)C[C@@H]1C`, the delta Cp (YB-1 minus CDIP) is -0.0588 (inactive).

In the case of `O=C(NO)c1ccc(C(=O)N/N=C/c2ccc(Br)cc2)cc1`, the delta Cp (YB-1 minus CDIP) is -0.432 (inactive).

For `O=C(CCCCCCC(=O)Nc1ccccc1O)N/N=C/c1ccc2c(c1)Cc1ccccc1-2`, the delta Cp (YB-1 minus CDIP) was 0.456 (inactive). As for `C[C@H]1CN([C@@H](C)CO)C(=O)CCCn2cc(nn2)CO[C@H]1CN(C)C(=O)Nc1ccc(F)cc1`, the delta Cp (YB-1 minus CDIP) was -0.241 (inactive).

Take `COc1ccc(S(=O)(=O)N(C)C[C@H]2Oc3c(NC(=O)NC4CCCCC4)cccc3C(=O)N([C@@H](C)CO)C[C@@H]2C)cc1`: the delta Cp (YB-1 minus CDIP) is -0.0504 (inactive). With `COc1ccc(NC(=O)Nc2cccc3c2O[C@H](CN(C)Cc2ccncc2)[C@@H](C)CN([C@@H](C)CO)C3=O)cc1`, the delta Cp (YB-1 minus CDIP) was -0.239 (inactive).

With `Cc1noc(C)c1NC(=O)Nc1ccc2c(c1)C(=O)N([C@H](C)CO)C[C@H](C)[C@H](CN(C)Cc1ccncc1)OCCCC[C@@H](C)O2`, the delta Cp (YB-1 minus CDIP) is -0.384 (inactive).

As to `COc1ccc(C#Cc2ccc3c(c2)[C@]2(C(=O)N3)[C@H](C(=O)N3CCc4cc(OC)c(OC)cc4C3)[C@H]3C(=O)O[C@H](c4ccccc4)[C@H](c4ccccc4)N3[C@@H]2c2ccc(O)cc2)cc1`, the delta Cp (YB-1 minus CDIP) was 0.269 (inactive). For `CC(C)(C)OC(=O)Nc1cccc(/C=N/NC(=O)CCCCCC(=O)Nc2ccccc2O)c1` the value was -0.601 (inactive); for `C[C@H]1CN([C@@H](C)CO)C(=O)c2cc(NC(=O)Cc3cn(C)c4ccccc34)ccc2O[C@H]1CN(C)CC1CCCCC1`, -0.873 (inactive); for `C[C@H]1CN([C@@H](C)CO)C(=O)c2cccc(NC(=O)Nc3ccccc3)c2O[C@H]1CN(C)C(=O)Nc1cccc2ccccc12`, 0.0743 (inactive).
